Test results: PubChem BioAssay
The source made the active and inactive calls. Unless noted, how the calls were made is not given here.

Key:
[1] = test system: Wnt5a (protein binding on small-molecule microarray); assay: small molecules binding Wnt5a protein – biophysical, small-molecule microarray, 635/667 nm fluorescence, primary screen (AID 1142); conditions: 635 nm fluorescence, higher = more signal;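 further: fluorescence read at 667 nm with signal to noise per printed feature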
[2] = ATP-based viability of Huh7 replicon cells – cell-based, CellTiter-Glo luminescence, basal, 48 h, cytotoxicity control for HCV replication inhibitor project, primary screen (AID 1143); conditions: higher = more signal, called active from +8 up or from −8 down;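 further: Huh7 hepatoma cells carrying a hepatitis C replication reporter with no stimulus; test concentration not given here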
[3] = Pseudomonas biofilm growth suppression – PAO1 strain, BacTiter-Glo luminescence, LB-PBS, primary screen (AID 1144); conditions: P. aeruginosa PAO1 biofilm, 12 h, higher = more signal
[4] = basal CRE-LacZ reporter activity in PC12 – cell-based, unstimulated, primary screen (AID 1145); conditions: no forskolin, luminescence, 4.5 h, higher = more signal, called active from +8 up or from −8 down
[5] = forskolin-driven CRE-LacZ activity in PC12 – cell-based, CRE-LacZ reporter, forskolin-stimulated, primary screen (AID 1146); conditions: luminescence, 4.5 h, higher = more signal, called active from +8 up or from −8 down;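 further: PC12 cells with 6xCRE LacZ reporter stimulated by forskolin 10 µM; beta-galactosidase reporter signal reflecting CREB driven transcription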
[6] = molecular target: Streptavidin (Streptomyces avidinii) (UniProt P22629); assay: compounds binding control protein streptavidin – biophysical, small-molecule microarray, 635/667 nm fluorescence, artefact control for SMM compound annotation, primary screen (AID 1147); conditions: higher = more signal;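 further: signal reflects streptavidin binding to arrayed compounds as a control protein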
Sequence of Streptavidin (Streptomyces avidinii) (P22629 whole entry, looked up): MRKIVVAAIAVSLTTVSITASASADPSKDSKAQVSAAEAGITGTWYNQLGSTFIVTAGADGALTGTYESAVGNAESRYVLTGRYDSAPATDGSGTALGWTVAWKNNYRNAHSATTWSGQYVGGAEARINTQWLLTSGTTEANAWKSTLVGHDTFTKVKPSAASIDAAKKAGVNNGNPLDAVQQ

[7] = probe aInhba binding on compound microarray – biochemical, small-molecule microarray, 635/667 nm fluorescence, primary screen (AID 1148); conditions: higher = more signal;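 further: score merges 667nm spot fluorescence with signal-to-noise for antibody binding to printed compounds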
[8] = molecular target: Torsin-1A (Homo sapiens) (UniProt O14656); assay: TOR1A wild-type binding on microarray – cell lysate, small-molecule microarray, lysate, 635/667 nm, primary screen (AID 1149); conditions: COS7 hTOR1A-WT lysate, 635 nm fluorescence, higher = more signal
Sequence of Torsin-1A (Homo sapiens) (O14656 whole entry, looked up): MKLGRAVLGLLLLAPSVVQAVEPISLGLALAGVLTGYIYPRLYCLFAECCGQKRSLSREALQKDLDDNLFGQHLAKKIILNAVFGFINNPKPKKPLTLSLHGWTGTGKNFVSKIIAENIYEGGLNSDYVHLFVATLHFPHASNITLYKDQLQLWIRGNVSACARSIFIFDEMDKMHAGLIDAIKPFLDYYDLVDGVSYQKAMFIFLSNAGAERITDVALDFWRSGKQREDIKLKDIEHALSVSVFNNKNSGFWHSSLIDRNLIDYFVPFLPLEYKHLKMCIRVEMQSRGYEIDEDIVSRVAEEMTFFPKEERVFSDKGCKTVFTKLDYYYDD

[9] = molecular target: Torsin-1A (Homo sapiens) (UniProt O14656); assay: torsin A mutant lysate binding on microarrays – cell lysate, small-molecule microarray, COS7 lysate, 635/667 nm fluorescence, primary screen (AID 1150); conditions: COS7 hTOR1A mutant lysate, 635 nm fluorescence, higher = more signal;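 further: score pools 667 nm emission and signal to noise measuring lysate protein binding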
[10] = test system: Sonic hedgehog protein (Shh); assay: Sonic hedgehog microarray binding compounds – biochemical, small-molecule microarray, 635/667 nm fluorescence, primary screen (AID 1151); conditions: 635 nm fluorescence, higher = more signal;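 further: Shh protein binding to compounds spotted on small-molecule microarray slides; score combines spot fluorescence intensity with signal-to-noise across triplicate slides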

Q: For `CS(=O)(=O)CCOC(=O)C1=CC(CCCO)=CC(c2ccc(CN3CCCC3)cc2)N(Cc2cccc(OC(F)(F)F)c2)C=C1C(=O)OCCS(C)(=O)=O` (stereo not given), which composite z-score [1] is on record?
A: 0.531

Q: And the z-score [2]?
A: -1.42 (inactive)

Q: What about the z-score [3] of the same compound?
A: 4.41 (inactive)

Q: And the z-score [4]?
A: 4.56 (inactive)

Q: What about the z-score [5] of the same compound?
A: -0.0478 (inactive)

Q: What about the composite z-score [6] of the same compound?
A: 0.812

Q: What about the composite z-score [7] of the same compound?
A: 0.259

Q: What about the composite z-score [8] of the same compound?
A: 0.907

Q: And the composite z-score [9]?
A: 1.33

Q: What about the composite z-score [10] of the same compound?
A: 0.798

Q: What does the source list for `COCC(=C=CC[C@@H](O)c1ccc(OCCO)cc1)C[C@@H](O)c1ccccn1`?
A: composite z-score [1]: 0.117; z-score [2]: 0.0073 (inactive); z-score [3]: 0.0661 (inactive); z-score [4]: -0.0602 (inactive); z-score [5]: 2.62 (inactive); composite z-score [6]: 0.556; composite z-score [7]: 0.0001; composite z-score [8]: 0.0308; composite z-score [9]: -0.467; composite z-score [10]: 1.04

Q: Which composite z-score [1] does the source give for `O=C(CS)NCCCCCNC(=O)[C@@H]1C[C@@H]2C(=O)NCC(=O)N2[C@@H]1c1cccc(OCCO)c1` here?
A: 0.134

Q: What about the z-score [2] of the same compound?
A: -0.556 (inactive)

Q: What about the z-score [3] of the same compound?
A: -1.2 (inactive)

Q: And the z-score [4]?
A: -0.268 (inactive)

Q: What about the z-score [5] of the same compound?
A: 0.0712 (inactive)

Q: And the composite z-score [6]?
A: -0.774

Q: And the composite z-score [7]?
A: 0.136

Q: And the composite z-score [8]?
A: 0.396

Q: What about the composite z-score [9] of the same compound?
A: -0.0657

Q: And the composite z-score [10]?
A: 1.77

Q: Which composite z-score [1] does the source give for `COCCCNC(=O)[C@@H]1c2ccccc2C(=O)N(Cc2ccccc2OC)[C@H]1c1ccc(CO)cc1` here?
A: 0.924

Q: What about the z-score [2] of the same compound?
A: -4.79 (inactive)

Q: What about the z-score [3] of the same compound?
A: -2.25 (inactive)

Q: What about the z-score [4] of the same compound?
A: -0.502 (inactive)

Q: What about the z-score [5] of the same compound?
A: 0.715 (inactive)

Q: What about the composite z-score [6] of the same compound?
A: -0.665

Q: And the composite z-score [7]?
A: -0.0136

Q: What about the composite z-score [8] of the same compound?
A: 0.825

Q: And the composite z-score [9]?
A: -0.206

Q: What about the composite z-score [10] of the same compound?
A: 2.03

Q: Which composite z-score [1] does the source give for `CN1CCC(CCCO)=CC1c1cccs1` (stereo not given) here?
A: -0.142

Q: What about the z-score [2] of the same compound?
A: 0.504 (inactive)

Q: What about the z-score [3] of the same compound?
A: 0.519 (inactive)

Q: What about the z-score [4] of the same compound?
A: -0.145 (inactive)

Q: And the z-score [5]?
A: 1.84 (inactive)

Q: And the composite z-score [6]?
A: -0.131

Q: What about the composite z-score [7] of the same compound?
A: -0.128

Q: And the composite z-score [8]?
A: -0.214

Q: And the composite z-score [9]?
A: -0.122

Q: What about the composite z-score [10] of the same compound?
A: 0.834

Q: With `CC[C@@H]1C=C(C(=O)O)[C@H](c2cccc3ccccc23)N1S(=O)(=O)c1ccc(C)cc1` as the compound, how does the composite z-score [1] read?
A: 0.0605

Q: And the z-score [2]?
A: -0.0086 (inactive)

Q: What about the z-score [3] of the same compound?
A: 0.235 (inactive)

Q: What about the z-score [4] of the same compound?
A: -0.723 (inactive)

Q: And the z-score [5]?
A: 0.754 (inactive)

Q: What about the composite z-score [6] of the same compound?
A: 0.985

Q: What about the composite z-score [7] of the same compound?
A: -0.128

Q: What about the composite z-score [8] of the same compound?
A: 0.224

Q: And the composite z-score [9]?
A: 0.331

Q: What about the composite z-score [10] of the same compound?
A: -0.173

Q: With `CCCNC(=O)[C@@H]1c2ccccc2C(=O)N(Cc2ccccc2OC)[C@H]1c1ccc(CO)cc1` as the compound, how does the composite z-score [1] read?
A: 0.304

Q: And the z-score [2]?
A: -0.67 (inactive)

Q: What about the z-score [3] of the same compound?
A: 0.376 (inactive)

Q: And the z-score [4]?
A: 0.001 (inactive)

Q: And the z-score [5]?
A: -0.312 (inactive)

Q: And the composite z-score [6]?
A: 0.867

Q: And the composite z-score [7]?
A: -0.0066

Q: What about the composite z-score [8] of the same compound?
A: -0.3

Q: What about the composite z-score [9] of the same compound?
A: 0.889

Q: What about the composite z-score [10] of the same compound?
A: 1.52

Q: Which results are given for `[N-]=[N+]=Nc1ccccc1[C@H]1OC(c2ccc(OCCCO)cc2)=N[C@@]1(CCS(=O)(=O)c1ccccc1)C(=O)NCc1ccccc1`?
A: composite z-score [1]: 0.768; z-score [2]: -2.65 (inactive); z-score [3]: 0.0905 (inactive); z-score [4]: 1.26 (inactive); z-score [5]: -0.504 (inactive); composite z-score [6]: 1.47; composite z-score [7]: 0.204; composite z-score [8]: 0.503; composite z-score [9]: 0.786; composite z-score [10]: 0.0239

Q: Which composite z-score [1] does the source give for `CC(C)[Si](C#CCCCC#N)(Oc1ccccc1Br)C(C)C` here?
A: 0.0696

Q: What about the z-score [2] of the same compound?
A: -0.0761 (inactive)

Q: What about the z-score [3] of the same compound?
A: 0.0648 (inactive)

Q: And the z-score [4]?
A: -0.519 (inactive)

Q: And the z-score [5]?
A: -0.0887 (inactive)

Q: What about the composite z-score [6] of the same compound?
A: 0.525

Q: What about the composite z-score [7] of the same compound?
A: -0.15

Q: What about the composite z-score [8] of the same compound?
A: 0.42

Q: What about the composite z-score [9] of the same compound?
A: 0.222

Q: What about the composite z-score [10] of the same compound?
A: 0.544

Q: With `COC(=O)[C@]1(Cc2ccccc2)N=C(c2ccc(OCCCO)cc2)O[C@@H]1c1ccccc1N=[N+]=[N-]` as the compound, how does the composite z-score [1] read?
A: 0.501

Q: What about the z-score [2] of the same compound?
A: -5.26 (inactive)

Q: What about the z-score [3] of the same compound?
A: -0.441 (inactive)

Q: And the z-score [4]?
A: 1.34 (inactive)

Q: What about the z-score [5] of the same compound?
A: -1.47 (inactive)

Q: And the composite z-score [6]?
A: 0.291

Q: What about the composite z-score [7] of the same compound?
A: -0.0221

Q: And the composite z-score [8]?
A: -0.0019

Q: What about the composite z-score [9] of the same compound?
A: 0.0366

Q: What about the composite z-score [10] of the same compound?
A: 0.354

Q: Which composite z-score [1] does the source give for `C=CCNC(=O)[C@H]1[C@@H]2C(=O)O[C@@H](c3ccccc3)[C@@H](c3ccccc3)N2[C@@H](c2ccc(OCCO)cc2)[C@]12C(=O)Nc1ccc(C#CCC(C(=O)OC)C(=O)OC)cc12` here?
A: 0.256

Q: And the z-score [2]?
A: -1.19 (inactive)

Q: What about the z-score [3] of the same compound?
A: 0.626 (inactive)

Q: And the z-score [4]?
A: -0.728 (inactive)

Q: And the z-score [5]?
A: 0.323 (inactive)

Q: And the composite z-score [6]?
A: 1.17

Q: What about the composite z-score [7] of the same compound?
A: 0.0816

Q: What about the composite z-score [8] of the same compound?
A: 0.332

Q: What about the composite z-score [9] of the same compound?
A: 0.862

Q: And the composite z-score [10]?
A: 0.984

Q: For `COc1ccc([Si](C)(C)[C@H]2[C@H](CCn3cc([C@H](O)c4ccccc4)nn3)O[C@@]3(C(=O)N(C)c4ccccc43)[C@@H]2C)cc1`, which composite z-score [1] is on record?
A: -0.319

Q: And the z-score [2]?
A: -3.31 (inactive)

Q: And the z-score [3]?
A: -0.573 (inactive)

Q: And the z-score [4]?
A: 2.69 (inactive)

Q: And the z-score [5]?
A: -1.28 (inactive)

Q: What about the composite z-score [6] of the same compound?
A: -0.814

Q: And the composite z-score [7]?
A: -0.0221

Q: And the composite z-score [8]?
A: -0.71

Q: What about the composite z-score [9] of the same compound?
A: -0.193

Q: And the composite z-score [10]?
A: 1.36

Q: Which composite z-score [1] does the source give for `O=C1OCC=C[C@H]2OC34C=CCN(Cn5nnc6ccccc65)C(=O)[C@H]3N(CCCCCO)C(=O)[C@@H]4[C@@H]12` (stereo not given in full) here?
A: 0.238

Q: What about the z-score [2] of the same compound?
A: -0.17 (inactive)

Q: And the z-score [3]?
A: -1.03 (inactive)

Q: What about the z-score [4] of the same compound?
A: -0.623 (inactive)

Q: And the z-score [5]?
A: -0.29 (inactive)

Q: And the composite z-score [6]?
A: -0.573

Q: What about the composite z-score [7] of the same compound?
A: -0.348

Q: And the composite z-score [8]?
A: -0.884

Q: What about the composite z-score [9] of the same compound?
A: -1.08

Q: What about the composite z-score [10] of the same compound?
A: -0.502

Q: What does the source list for `CC(c1ccccc1)C(O)C1C=CC2C(=O)N(c3ccccc3)C(=O)C2N1Nc1ccccc1` (stereo not given)?
A: composite z-score [1]: 0.821; z-score [2]: -3.13 (inactive); z-score [3]: -0.626 (inactive); z-score [4]: 0.246 (inactive); z-score [5]: 0.379 (inactive); composite z-score [6]: 1.67; composite z-score [7]: 0.0906; composite z-score [8]: 0.524; composite z-score [9]: 1.07; composite z-score [10]: 0.843

Q: Which composite z-score [1] does the source give for `COc1ccc([Si](C)(C)[C@@H]2[C@@H](CCO)O[C@]3(C(=O)N(Cc4cccc(N5CCOC5=O)c4)c4ccccc43)[C@H]2C)cc1` here?
A: 0.183

Q: And the z-score [2]?
A: -5.47 (inactive)

Q: And the z-score [3]?
A: -0.631 (inactive)

Q: What about the z-score [4] of the same compound?
A: 8.62 (active)

Q: And the z-score [5]?
A: -0.905 (inactive)

Q: What about the composite z-score [6] of the same compound?
A: 0.424

Q: And the composite z-score [7]?
A: 0.0569

Q: What about the composite z-score [8] of the same compound?
A: 0.531

Q: What about the composite z-score [9] of the same compound?
A: 0.226

Q: And the composite z-score [10]?
A: 0.529
